Measured values reported in PubChem BioAssay.

Target: Fibroblast growth factor 2 (Homo sapiens) (UniProt P09038)
Assay: basic fibroblast growth factor binding to printed compounds – biochemical, small-molecule microarray, 635/667 nm fluorescence, primary screen (AID 1133)
Settings: FGF2, fluorescence 635/667, higher = more signal

Sequence of Fibroblast growth factor 2 (Homo sapiens) (P09038 whole entry, looked up): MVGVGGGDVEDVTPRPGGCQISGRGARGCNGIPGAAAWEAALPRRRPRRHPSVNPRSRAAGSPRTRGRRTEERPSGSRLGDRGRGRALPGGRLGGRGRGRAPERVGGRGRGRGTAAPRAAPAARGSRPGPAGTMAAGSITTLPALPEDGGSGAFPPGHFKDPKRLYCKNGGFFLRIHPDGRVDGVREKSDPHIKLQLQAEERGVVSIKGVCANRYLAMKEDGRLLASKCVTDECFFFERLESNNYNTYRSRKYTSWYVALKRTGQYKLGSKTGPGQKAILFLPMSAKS

SMILES	composite z-score
Cc1ccc(S[C@]2(C(=O)NCCCN(C)C)CC(=O)N(C3CCCCC3)[C@@H]2c2ccc(CO)cc2I)cc1	-0.29
O=C1C2C=CC(C(O)C#Cc3ccccc3)N(Nc3ccccc3)C2C(=O)N1c1ccccc1 (stereo unspecified)	-0.0859
O=C1NC(=O)C2C1C=CC(C(O)C=Cc1ccc([N+](=O)[O-])cc1)N2Nc1ccccn1 (stereo unspecified)	1.92
Cc1ccc(S(=O)(=O)N[C@H]2COC(=O)CC=C[C@H](C)COC(=O)N[C@@H](C)C(=O)CC=C[C@@H]2C)cc1	1.43
Cc1ccc(N2C(=O)c3ccccc3[C@](C)(C(=O)NCC(C)C)[C@@H]2c2ccc(CO)cc2)nc1	-0.671
O=C1C2C=CC(C(O)c3ccccc3)N(n3cnnc3)C2C(=O)N1Cc1ccccc1 (stereo unspecified)	-0.0128
COc1cc([C@@H]2N[C@H](C(=O)O)Cc3c2[nH]c2ccccc32)cc(OC)c1OC	0.254
C=CCNC(=O)[C@H]1[C@@H]2C(=O)O[C@@H](c3ccccc3)[C@@H](c3ccccc3)N2[C@@H](c2ccc(O)cc2)[C@]12C(=O)Nc1ccc(C#CCNC(N)=O)cc12	-0.415
CCC#CCN(Cc1ccccc1Br)[C@H](/C=C/c1ccccc1)[C@@H](O)Cc1ccccc1	-1.48
CCCC=C(CCC)[C@@H](NC(=O)c1ccccc1)c1ccccc1	-0.846
CO[C@H]1O[C@H](CO)[C@@H](OC(=O)CCc2ccccc2)[C@@H]2OC(=O)[C@H](Cc3cccc(Br)c3)C/C=C/C[C@@H](Cc3cccc(Br)c3)C(=O)O[C@@H]12	-0.706
C=CCC(OC(C)=O)[C@@H]1[C@@H](N(Cc2cccc3ccccc23)C(=O)c2ccc(C)cc2)c2cc(OCCCO)ccc2N1C(=O)c1ccc(-c2ccccc2)cc1 (stereo partly specified)	0.26
Cc1ccc(N2C(=O)c3ccccc3[C@](C)(C(=O)O)[C@@H]2c2ccc(CO)cc2)nc1	-1.12
C[C@@H]1CC[C@H]2C(=O)N3[C@@H](CC[C@@H](C)[C@@H]3c3cccc(N4CCOCC4)c3)C(=O)N2[C@H]1c1cccc(N2CCOCC2)c1	1.16
Cc1ccc(S[C@]2(C(=O)NCCN3CCOCC3)CC(=O)N(C3Cc4ccccc4C3)[C@@H]2c2ccc(CO)cc2I)cc1	-1.41
N#Cc1ccc(NN2C(C(O)c3ccc(I)cc3)C=CC3C(=O)N(c4ccccc4)C(=O)C32)cc1 (stereo unspecified)	-0.194
CCOC(=O)[C@H]1C/C=C/C[C@H](C(=O)OCC)C(=O)O[C@H]2[C@@H](OC)O[C@H](CO)[C@@H](OC(=O)Nc3ccc(Br)cc3)[C@@H]2OC1=O	0.376
C[C@@H]1C=CCC(=O)OC[C@H]2O[C@@H](C=C[C@@H]2O)[C@H](C)C=CCC(=O)OC[C@H]2O[C@H]1C=C[C@@H]2O	1.83

SMILES	composite z-score
CO[C@@H]1COC(=O)[C@H](C)NC(=O)CC=C[C@@H](C)[C@H](NS(=O)(=O)c2ccc(C)cc2)COC(=O)CC=C[C@@H]1C	0.0544
C=C(CCCC)/C(=C/C[C@@H](OC(=O)c1ccncc1)c1cccc(OCCO)c1)c1cc(C(=O)OC)ccc1OC	0.627
[N-]=[N+]=NCc1ccccc1C[C@]1(C(N)=O)N=C(c2ccc(OCCCO)cc2)O[C@H]1c1ccccc1CN=[N+]=[N-]	0.19
CCCCO[C@H]1C[C@H]2C(Br)=C[C@@]1(CO)C(=O)[C@]21CO1	0.0225
CC(C)N1CC=CC23O[C@@H]4/C=C\CCCOC(=O)C4[C@H]2C(=O)N(CCCCCO)[C@@H]3C1=O (stereo partly specified)	-1.03
CO[C@@H]1COC(=O)[C@H](C)NC(=O)CC=C[C@@H](C)[C@H](OC)COC(=O)[C@H](C)NC(=O)CC=C[C@H]1C	0.989
CCOC(=O)C[C@H]1[C@H](OC(=O)Cc2ccc3c(c2)OCO3)[C@@H](NC(=O)c2ccc3ccccc3c2)c2cc(OCCCO)ccc2N1C(=O)Cc1ccc(OC)cc1	0.441
CCCN1C(=O)[C@@]2(CCS(=O)(=O)c3ccccc3)N=C(c3ccc(OCCCO)cc3)O[C@H]2c2ccccc21	0.961
CCCC[C@@H]1C[C@H]1[C@@H](NC(=O)c1cccs1)c1ccc(Cl)cc1	-1.6
C[C@H]1COC(=O)[C@@H]2CCCN2C(=O)[C@@H](C)COC(=O)[C@@H]2CCCN2C1=O	0.1
[N-]=[N+]=NCc1ccccc1C[C@@]1(C(=O)O)N=C(c2ccc(OCCCO)cc2)O[C@@H]1c1ccccc1N=[N+]=[N-]	-0.316
O=C1C2C=CC(C(O)C(c3ccccc3)c3ccccc3)N(Nc3ccc([N+](=O)[O-])cc3)C2C(=O)N1c1ccccc1 (stereo unspecified)	-0.255
CO[C@H]1COC(=O)[C@H](CCSC)NC(=O)CC=C[C@@H](C)COC(=O)[C@@H](OCc2ccccc2)C=C[C@@H]1C	1.46
CCC(=O)[C@]12O[C@@]3([C@@H]4C(=O)OCC[C@@H]41)N(Cc1ccccc1)C(C)=C(C(=O)OC)[C@@H](c1ccccc1)N3C2=O	-0.715
COC(=O)[C@@]1(Cc2ccc(OC)cc2)[C@H]2c3cc(C(=O)N(C)C)n(CCc4ccc(OC)c(Br)c4)c3C[C@H]2CN1C(=O)c1ccccc1	-0.763
C#CCCCON=C1C[C@@H](O)[C@@H](O)[C@@H]2[C@@H]3C(=O)N(Cc4ccc5c(c4)OCO5)C(=O)[C@@H]3CC[C@H]12	0.4
COC(=O)c1c(CC[C@@H](CO)NC(=O)N[C@H](Cn2cc(-c3cncn3C)nn2)C(C)C)oc(C(C)=O)c1C(=O)OC	1.11
CCOC(=O)C1=CC[C@@H](c2ccc(-c3ccc(OCc4ccccc4)cc3)c(OC)c2)N(S(=O)(=O)c2ccc(C)cc2)[C@H]1c1ccccc1	0.275
